Data from PubChem BioAssay (NCATS).
Records with an inconclusive call do not appear. Activity calls are given as the source filed them. Calls come from the whole dose curve; as a rule, active = well fitted curve in the direction sought with a large enough effect; inconclusive = small, poorly fitted or top-dose-only effect, or another doubt; inactive = no such curve, though single readings can be large; an effect the other way counts as inactive or inconclusive.

Key:
Hek293T = assay: Primary qHTS to identify gynecologic anti-cancer compounds using libraries of approved drugs and bioactive compounds (AID 1345084); details: Gynecologic cancer cell panel viability, ATPlite luminescence, 48 h, control line for the selectivity index; series mostly up to 57.5 µM; note: nearly all actives have a fitted effect of over 55% in size
In short: (§1)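 Cytotoxicity screen measuring ATP content by luciferase luminescence. Each compound is applied at five concentrations for 48 h at 37 C with 5% CO2.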

JEG-3 = assay: as above; details: Gynecologic cancer cell panel viability, ATPlite luminescence, 48 h; series mostly up to 57.5 µM
In short: as §1

OV90 = assay: as above; details: Gynecologic cancer cell panel viability, ATPlite luminescence, 48 h; series mostly up to 57.5 µM
In short: as §1

PA-1 = assay: as above; details: Gynecologic cancer cell panel viability, ATPlite luminescence, 48 h; series mostly up to 57.5 µM
In short: as §1

SKOV3 = assay: as above; details: Gynecologic cancer cell panel viability, ATPlite luminescence, 48 h; series mostly up to 57.5 µM
In short: as §1

Tov-21-G = assay: as above; details: Gynecologic cancer cell panel viability, ATPlite luminescence, 48 h; series mostly up to 57.5 µM
In short: as §1

Tov112D = assay: as above; details: Gynecologic cancer cell panel viability, ATPlite luminescence, 48 h; series mostly up to 57.5 µM
In short: as §1

[1] = Drug repurposing screens with cells derived from glioblastoma tumor samples (AID 1345199); details: GBM patient neurospheres viability, ATP luminescence, 48 h; note: nearly all actives have a fitted effect of over 40% in size
In short: (§2)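 Four patient lines of CD133+ GBM neurospheres were screened at several concentrations; hits were retested in those lines plus three slower-growing GBM lines, using 48-hour treatment and ATP-based viability.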

astro = assay: as above; details: viability, ATP luminescence, 48 h; series mostly up to 45.9 µM
In short: as §2

[2] = at 45.9 µM (top of the series), tumour line B
[3] = at 45.9 µM (top of the series), tumour line D
[4] = at 46 µM (top of the series), tumour line A
[5] = at 46.1 µM (top of the series), tumour line C
[6] = at 20 µM (top of the series), tumour line C
[7] = at 21.2 µM (top of the series), tumour line B
[8] = at 21.2 µM (top of the series), tumour line D
[9] = at 21.3 µM (top of the series), tumour line A
% is set by controls: 0 for no effect and ±100 for the full control effect.

Cc1scc2c1N(C(=O)CN1CCN(C)CC1)c1ccccc1NC2=O
inactive: Potency (Hek293T) | Potency (JEG-3) | Potency (OV90) | Potency (PA-1) | Potency (SKOV3) | Potency (Tov-21-G) | Potency (Tov112D) | activity, negative = cell killing [1, 2] -11.6% | activity, negative = cell killing [1, 3] 2.13% | activity, negative = cell killing [1, 4] -22.7% | activity, negative = cell killing [1, 5] -12.1% | Potency (astro)

CC(C)NNC(=O)c1ccncc1
inactive: Potency (Hek293T) | Potency (JEG-3) | Potency (OV90) | Potency (PA-1) | Potency (SKOV3) | Potency (Tov-21-G) | Potency (Tov112D) | activity, negative = cell killing [1, 2] -11.9% | activity, negative = cell killing [1, 3] -16.2% | activity, negative = cell killing [1, 5] -23.6% | Potency (astro)

CCN(CC)CCNC(=O)c1ccc(NC(C)=O)cc1
inactive: Potency (Hek293T) | Potency (JEG-3) | Potency (OV90) | Potency (PA-1) | Potency (SKOV3) | Potency (Tov-21-G) | Potency (Tov112D) | activity, negative = cell killing [1, 2] -5.4% | activity, negative = cell killing [1, 3] 7.82% | activity, negative = cell killing [1, 4] 7.67% | activity, negative = cell killing [1, 5] -13.9% | Potency (astro)

CC(C)(Oc1ccc(CCNC(=O)c2ccc(Cl)cc2)cc1)C(=O)O
inactive: Potency (Hek293T) | Potency (JEG-3) | Potency (OV90) | Potency (PA-1) | Potency (SKOV3) | Potency (Tov-21-G) | Potency (Tov112D) | activity, negative = cell killing [1, 6] 15.6% | activity, negative = cell killing [1, 7] -6.51% | activity, negative = cell killing [1, 8] 0.604% | activity, negative = cell killing [1, 9] -25.9% | Potency (astro)

FC(F)(F)c1ccccc1-n1ccnc1
inactive: Potency (Hek293T) | Potency (JEG-3) | Potency (OV90) | Potency (PA-1) | Potency (SKOV3) | Potency (Tov-21-G) | Potency (Tov112D) | activity, negative = cell killing [1, 2] -13.1% | activity, negative = cell killing [1, 3] -9.1% | activity, negative = cell killing [1, 4] -27.4% | activity, negative = cell killing [1, 5] -16.7% | Potency (astro)

CC(C(=O)O)c1ccc(CC2CCCC2=O)cc1 (centres undefined)
inactive: Potency (Hek293T) | Potency (JEG-3) | Potency (OV90) | Potency (PA-1) | Potency (SKOV3) | Potency (Tov-21-G) | Potency (Tov112D) | activity, negative = cell killing [1, 2] -3.22% | activity, negative = cell killing [1, 3] 4.21% | activity, negative = cell killing [1, 4] -18.9% | activity, negative = cell killing [1, 5] -19.4% | Potency (astro)

C[C@@H](O)[C@H]1C(=O)N2C(C(=O)O)=C(SCCN=CN)C[C@H]12
inactive: Potency (Hek293T) | Potency (JEG-3) | Potency (OV90) | Potency (PA-1) | Potency (SKOV3) | Potency (Tov-21-G) | Potency (Tov112D) | activity, negative = cell killing [1, 6] -11.4% | activity, negative = cell killing [1, 7] -16.2% | activity, negative = cell killing [1, 8] -8.7% | activity, negative = cell killing [1, 9] -14.5% | Potency (astro)

C=CCc1ccccc1OCC(O)CNC(C)C (centres undefined)
inactive: Potency (Hek293T) | Potency (JEG-3) | Potency (OV90) | Potency (PA-1) | Potency (SKOV3) | Potency (Tov-21-G) | Potency (Tov112D) | activity, negative = cell killing [1, 2] -18% | activity, negative = cell killing [1, 3] -4.74% | activity, negative = cell killing [1, 5] -6.66% | Potency (astro)
